# Screens as filed in PubChem.
# APOBEC3G inh – inhibitors of human APOBEC3G DNA deaminase; actives 0.28% (n = 330,000); recombinant A3G, ssDNA deamination FAM/TAMRA fluorescence; inhibition, % at 20 µM;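 active means inhibition of at least 40% at 20 µM, with no more than 30% in the related APOBEC3A deaminase screen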;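 further: plate controls were DMSO wells with A3G for no effect and wells lacking A3G enzyme for full effect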
# esBAF inh – SWI/SNF esBAF complex inhibition. mouse ES cells, Bmi1-luciferase knock-in reporter, 24 h; 100% = twice the neutral-well signal. reporter increase, % at 12.5 µM. actives 2% (n = 350,000). AID 602393; in the data active means activation above about 40%;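 further: 0% = median of the plate's neutral control wells and 100% = double that signal; a rise in the Bmi1 reporter signal indicates esBAF inhibition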
# Wnt bcat act – activates Wnt/beta-catenin signaling in a reporter cell assay. actives 1.2% (n = 300,000). activation, % at 9.35 µM. AID 743398. activator, plate reader; in the data active means activation above about 30%, passing the limit was not always enough;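 further: 0% = neutral control wells and 100% = positive control wells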
# PHOSPHO1 inh – inhibitors of human PHOSPHO1 phosphatase | recombinant PHOSPHO1, absorbance phosphatase assay | inhibition, % at 13.3 µM | actives 1.1% (n = 290,000) | AID 1565; in the data active means inhibition above about 60%
# Target sequence (Q8TCT1 whole entry, looked up): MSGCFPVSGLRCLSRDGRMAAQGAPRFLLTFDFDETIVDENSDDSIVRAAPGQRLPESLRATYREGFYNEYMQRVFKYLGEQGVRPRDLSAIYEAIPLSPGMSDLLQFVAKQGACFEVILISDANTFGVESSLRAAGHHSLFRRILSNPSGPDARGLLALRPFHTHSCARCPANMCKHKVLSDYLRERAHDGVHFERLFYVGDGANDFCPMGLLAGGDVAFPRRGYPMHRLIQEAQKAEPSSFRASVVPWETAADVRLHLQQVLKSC
# A3A deaminase – blocks human APOBEC3A ssDNA deamination; P31941; recombinant A3A, FAM/TAMRA ssDNA deamination fluorescence; inhibition, % at 20 µM; actives 0.41% (n = 330,000); AID 493011;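 active means at least 40% inhibition at 20 µM here, with at most 30% in a related deaminase screen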;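 further: plate controls were A3A with DMSO for no effect and wells lacking A3A enzyme for full effect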
# Target sequence (P31941 whole entry, looked up): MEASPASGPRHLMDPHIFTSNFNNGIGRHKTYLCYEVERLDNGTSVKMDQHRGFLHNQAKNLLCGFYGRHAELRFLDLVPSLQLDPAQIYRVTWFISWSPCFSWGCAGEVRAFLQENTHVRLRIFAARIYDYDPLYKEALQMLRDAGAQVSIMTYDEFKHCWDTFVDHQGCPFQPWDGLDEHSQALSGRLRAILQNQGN
# MITF TRPM1 HTS – MITF TRPM1 promoter activation in melanoma cells; SK-MEL-5 TRPM1-promoter luciferase, 24 h; % of positive control, neutral wells = 0; activation, % at 12.5 µM; actives 0.75% (n = 300,000);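 active means mean activation of at least 80% with every replicate also reaching 80%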;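 further: 0% = neutral control wells and 100% = parthenolide positive control wells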
# A3G conf – confirmation of human APOBEC3G DNA deaminase inhibitors. shares compounds with APOBEC3G inh. recombinant A3G ssDNA deaminase, UDG/FAM-TAMRA fluorescence. inhibition, % at 20 µM. actives 72% (n = 890). AID 493152;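 active means inhibition reaching a set limit in any replicate at 20 µM, the limit being 80% of the first screen's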
# UDG A3G counter – counter-screen for APOBEC3G inhibitors: E. coli UDG. UDG counterscreen, FAM/TAMRA oligo fluorescence. AID 504715. 710 tested, under 10 active. inhibition, % at 20 µM. shares compounds with APOBEC3G inh;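 active means compounds giving 40% or more inhibition at 20 µM in any one of the three replicates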;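 further: plate controls were DMSO wells with UDG and oligo for no effect and DMSO wells lacking both for full effect; inhibitors lower the FAM signal released by uracil excision and alkaline cleavage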
# * hit, by the source's call; x = no result given. A selection: hits, their analogues and other compounds. The true share with any hit is near 3.6%.
SMILES,APOBEC3G inh,esBAF inh,Wnt bcat act,PHOSPHO1 inh,A3A deaminase,MITF TRPM1 HTS,A3G conf,UDG A3G counter
Cn1c(=O)n(C)c2cc(S(=O)(=O)Nc3ccccc3C(=O)O)ccc21,56*,2,-1,45,4,2,3,x
COCC(=O)Nc1ccc2c(c1)C(=O)N(C)C[C@@H](OC)[C@@H](C)CN(Cc1ccccn1)[C@H](C)CO2,x,0,x,x,x,x,x,x
Cc1ccc(S(=O)(=O)NCC[C@@H]2CC[C@@H](NC(=O)Nc3ccccc3F)[C@H](CO)O2)cc1,x,-2,x,x,x,x,x,x
CCn1c(-c2cccc(Cl)c2)n[nH]c1=S,47*,-9,-3,95*,-5,-2,77*,-3
CC(=O)N1CC[C@H]2[C@@H]1c1cc(-c3ccc(C#N)cc3)ccc1N(C)[C@H]2CO,x,-5,x,x,x,x,x,x
COCCCn1c(-c2ccccc2Cl)n[nH]c1=S,23,0,-2,5,-1,-6,x,x
CCOC(=O)COn1c(=O)c(-c2ccc(F)cc2)[n+]([O-])c2ccccc21,-7,-4,-2,31,-2,x,x,x
CC(C)C(C(=O)Nc1nccs1)c1ccccc1 (stereo not drawn),48*,3,x,3,3,8,0,x
CSS(=O)(=O)c1cccc2cccnc12,78*,x,-1,44,1,x,77*,0
CCOC(=O)c1ccc(N2C(=O)CC(Sc3nc(C)cc(C)n3)C2=O)cc1 (stereo not drawn),-8,3,1,5,-4,-4,x,x
COc1cc(-c2n[nH]c(=S)n2-c2ccc(C)cc2)cc(OC)c1OC,43*,x,-2,-34,-5,5,68*,-4
Cc1ccc(/C=N/n2c(-c3ccco3)n[nH]c2=S)s1,41*,x,-1,46,-6,0,75*,1
O=C(C[C@@H]1C=C[C@H](NS(=O)(=O)c2ccc(F)cc2)[C@H](CO)O1)NCc1ccc(Cl)c(Cl)c1,x,15,x,x,x,x,x,x
COc1ccc(-n2nnc3c(SC(C(C)=O)C(=O)N(C)C)ncnc32)cc1 (stereo not drawn),51*,-6,-1,6,-1,-2,5,-6
CO[C@@H]1CN(C)C(=O)c2cc(NC(=O)C3CCCCC3)ccc2OC[C@H](C)NC[C@H]1C,x,-4,x,x,x,x,x,x
S=c1[nH]nc(COc2ccccc2)n1/N=C/c1cccnc1,56*,x,-1,46,-1,0,77*,-3
Cc1ccccc1NC(=O)Cn1nnc2ccccc21,50*,x,1,-18,-3,3,-8,-6
COc1ccc(-c2noc(COc3ccc4c(c3)OCO4)n2)cc1,-3,-6,x,11,1,10,x,x
CO[C@@H]1CN(C)C(=O)c2cc(NS(=O)(=O)c3cccc(C)c3)ccc2OC[C@H](C)NC[C@H]1C,x,0,x,x,x,x,x,x
O=C(Nc1cccc(N2C(=O)C=CC2=O)c1)c1cccs1,55*,-41,-6,x,24,-71,58*,x
C=CCn1c(-c2cc(Cl)ccc2OC)n[nH]c1=S,46*,x,x,92*,-5,-10,81*,2
CO[C@H]1CN(C)C(=O)c2ccc(NC(=O)C3CC3)cc2OC[C@@H](C)N(Cc2ccccc2)C[C@H]1C,x,1,x,x,x,x,x,x
COc1ccc(S(=O)(=O)N(C)C[C@H]2Oc3ccc(NC(=O)CCCN(C)C)cc3C(=O)N([C@@H](C)CO)C[C@H]2C)cc1,x,4,x,x,x,x,x,x
CC(=O)Nc1cc(Br)ccc1O,-13,8,-1,6,-2,1,x,x
O=C(Nc1cc(S(=O)(=O)N2CCOCC2)ccc1N1CCCCC1)c1cc(-c2ccccn2)nc2ccccc12,53*,x,-4,-65,4,4,58*,-2
SMILES,APOBEC3G inh,esBAF inh,Wnt bcat act,PHOSPHO1 inh,A3A deaminase,MITF TRPM1 HTS,A3G conf,UDG A3G counter
COCC(=O)N1C[C@@H](C)[C@@H](OC)CN(C)C(=O)c2ccc(NC(=O)c3cc(C)on3)cc2OC[C@H]1C,x,-1,x,x,x,x,x,x
S=c1[nH]nc(-c2cccs2)n1C1CCCCC1,45*,x,1,-40,-8,x,83*,-3
Cc1ccc(NC(=O)C2CCN(c3nc(C)cc(C)n3)CC2)cc1,48*,2,0,-3,0,-3,-7,0
O=C(Nc1ccc2c(c1)OCCO2)c1ccccc1F,-9,-30,5,7,-6,x,x,x
Cn1c(-c2cc3c(C(F)(F)F)nn(C)c3s2)n[nH]c1=S,53*,-9,x,-5,-2,-4,77*,1
CO[C@@H](CN(C)S(=O)(=O)c1ccc(Cl)cc1)[C@@H](C)CN(C(=O)Nc1ccccc1F)[C@@H](C)CO,x,1,x,x,x,x,x,x
C[C@@H]1CN([C@@H](C)CO)C(=O)c2cc(-c3ccccc3)cnc2O[C@H]1CN(C)C(=O)Nc1ccccc1F,x,9,x,x,x,x,x,x
Cc1cc(=O)n2nc(-c3ccccc3)sc2c1C#N,55*,39,x,5,-3,2,69*,3
COc1ccc(CN2CCNC(=O)C2CC(=O)N(Cc2nccn2C)C(C)C)c(OC)c1 (stereo not drawn),43*,0,9,22,24,3,16*,-4
O=C(O)Cn1cnc2c(oc3ccccc32)c1=O,3,3,7,45,-6,-5,x,x
C[C@H](CO)N1C[C@H](C)[C@@H](CN(C)C(=O)c2ccccc2)Oc2cc(C#CC3(O)CCCC3)ccc2S1(=O)=O,x,4,x,x,x,x,x,x
C[C@@H]1CCCCO[C@H](CN(C)C)[C@@H](C)CN([C@H](C)CO)C(=O)c2cc(NC(=O)NC3CCCCC3)ccc2O1,x,0,x,x,x,x,x,x
O=C(Cc1ccc([N+](=O)[O-])cc1)Nc1cccnc1,1,x,7,39,8,7,x,x
CCC(Sc1nc(N)cc(N)n1)C(=O)O (stereo not drawn),44*,3,0,-2,2,-5,4,x
Cn1c(=O)c2ccccc2n2c(=S)[nH]nc12,44*,2,-4,-109,-7,5,70*,5
